Measurements reported in PubChem BioAssay (NCATS).
Records with an inconclusive call do not appear. Active and inactive are the calls of the source. Calls come from the whole dose curve; as a rule, active = well fitted inhibition curve with a large enough effect; inconclusive = small, poorly fitted or top-dose-only effect; inactive = flat fitted curve, though single readings scatter.

Legend:
[1] = system: HEK293; experiment: Cytotoxic Profiling of Annotated Libraries Using Quantitative High-Throughput Screening (AID 1296008); conditions: Five cell lines viability, CellTiter-Glo ATP luminescence, 48-72 h; max response: stronger effect = lower value; for max response: % is set by controls: 0 for no effect and ±100 for the full control effect
In short: (§1)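 Compounds were pin-transferred onto cells and incubated 48 or 72 hr at 37 degree Celsius, 95% humidity. CellTiter-Glo was added, plates sat 10 min at room temperature, then ATP-coupled luminescence was imaged as the viability read-out.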

[2] = system: HaCat; experiment: as above; conditions: Five cell lines viability, CellTiter-Glo ATP luminescence, 48-72 h; max response: stronger effect = lower value
In short: as §1

[3] = system: KB-3-1; experiment: as above; conditions: Five cell lines viability, CellTiter-Glo ATP luminescence, 48-72 h; max response: stronger effect = lower value
In short: as §1

[4] = system: NIH3T3; experiment: as above; conditions: Five cell lines viability, CellTiter-Glo ATP luminescence, 48-72 h; max response: stronger effect = lower value
In short: as §1

[5] = system: HACAT; experiment: qHTS assay to identify novel small-molecules to repurpose for Merkel cell carcinoma treatment (AID 1296009); conditions: MCC and control cell lines, CellTiter-Glo viability, 72 h; at 44.8 µM (top of the series) unless noted
In short: (§2)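 qHTS format: cells treated with library compounds in DMSO across 8 (NPC) or 11 (MIPE) concentrations. Readout after 72 hr at 37 degree celsius was CellTiter-Glo luminescence.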

[6] = system: HEK293T; experiment: as above; conditions: MCC and control cell lines, CellTiter-Glo viability, 72 h; series mostly up to 44.8 µM
In short: as §2
Note: nearly all actives have a fitted effect of over 60% in size.

C/C1=C\C[C@H](O[C@@H]2O[C@H](CO)[C@@H](O)[C@H](O)[C@H]2O)/C(C)=C/[C@H]2OC(=O)[C@H](C)[C@@H]2CC1
inactive: outcome [1] | outcome [2] | max response [3] 8.78% | outcome [4] | outcome [5] inactive [at 17.4 µM] | Potency [6]

O=C(/C=C/c1ccc(O)cc1)OC[C@H]1O[C@@H](OC(=O)/C=C/c2ccccc2)[C@H](O)[C@@H](O)[C@@H]1O
inactive: outcome [1] | outcome [2] | max response [3] -1.64% | outcome [4] | outcome [5] inactive [at 17.4 µM] | Potency [6]

C[C@]12CC[C@@H]3c4ccc(O[C@@H]5O[C@H](C(=O)O)[C@@H](O)[C@H](O)[C@H]5O)cc4CC[C@H]3[C@@H]1CCC2=O
inactive: outcome [1] | outcome [2] | outcome [3] | outcome [4] | outcome [5] | Potency [6]

C=CCc1ccc(O[C@@H]2O[C@H](CO)[C@@H](O)[C@H](O)[C@H]2O)c(OC)c1
inactive: outcome [1] | outcome [2] | outcome [3] | outcome [4] | outcome [5] | Potency [6]

CC(C)(O)/C=C1/C(=O)C(C)(C)C(=O)C(C)(C)C1(O)O[C@@H]1O[C@H](COC(=O)c2cc(O)c(O)c(O)c2)[C@@H](O)[C@H](O)[C@H]1O (stereo not given in full)
inactive: outcome [1] | outcome [2] | outcome [3] | max response [4] 4.71% | outcome [5] inactive [at 17.4 µM] | Potency [6]

COC(=O)C1=CO[C@@H](O[C@@H]2O[C@H](COC(=O)/C=C/c3cc(OC)c(O)c(OC)c3)[C@@H](O)[C@H](O)[C@H]2O)[C@@H]2C(CO)=CC[C@H]12
inactive: outcome [1] | outcome [2] | max response [3] 1.62% | max response [4] 0.53% | outcome [5] inactive [at 17.4 µM] | Potency [6]

C=C[C@H]1[C@H](O[C@@H]2O[C@H](CO[C@@H]3OC[C@](O)(CO)[C@H]3O)[C@@H](O)[C@H](O)[C@H]2O)OC=C2C(=O)OCC[C@H]21
inactive: outcome [1] | outcome [2] | outcome [3] | outcome [4] | outcome [5] inactive [at 17.4 µM] | Potency [6]

CC1(O)CCC2C(C(=O)O)=COC(OC3OC(CO)C(O)C(O)C3OC(=O)/C=C/c3ccc(O)cc3)C21 (stereo not given)
inactive: outcome [1] | outcome [2] | max response [3] 8.2% | outcome [4] | outcome [5] inactive [at 17.4 µM] | Potency [6]

CN1CCC(c2c[nH]c3ccc(NC(=O)c4ccc(F)cc4)cc23)CC1
inactive: outcome [1] | outcome [2] | max response [3] 7.4% | max response [4] -0.678% | outcome [5] | Potency [6]

Oc1ccc([C@H]2COc3cc(O)ccc3C2)cc1
inactive: outcome [1] | outcome [2] | max response [3] 0.946% | max response [4] 3.41% | outcome [5] | Potency [6]

CNC(=O)COC(=O)NCCC1CCN(c2cccc(C)n2)CC1
inactive: outcome [1] | outcome [2] | max response [3] 9.28% | max response [4] -5.35% | outcome [5] | Potency [6]

C=C1CC[C@H]2[C@@H](/C=C(\C)C(=O)[C@@]3(OC(C)=O)C[C@H](C)[C@H](OC(C)=O)[C@@H]3[C@H]1OC(C)=O)C2(C)C
inactive: outcome [1] | outcome [2] | outcome [3] | outcome [4] | outcome [5] inactive [at 17.4 µM] | Potency [6]

O=C(O)c1cc(O[C@@H]2O[C@H](CO[C@@H]3OC[C@@H](O)[C@H](O)[C@H]3O)[C@@H](O)[C@H](O)[C@H]2O)c2ccccc2c1O
inactive: outcome [1] | outcome [2] | outcome [3] | max response [4] -7.85% | outcome [5] inactive [at 17.4 µM] | Potency [6]

C1CCN2CC3C[C@@H](CN4CCCC[C@@H]34)[C@H]2C1
inactive: outcome [1] | outcome [2] | max response [3] 5.45% | max response [4] -1.12% | outcome [5] | Potency [6]

CCOc1nc2cccc(C(=O)O)c2n1Cc1ccc(-c2ccccc2-c2noc(=O)[nH]2)cc1
inactive: outcome [1] | outcome [2] | outcome [3] | max response [4] -8.35% | outcome [5] | Potency [6]

CC1CCC2C(C)(C)CC(C)(CO)C2(O)C1C(=O)O (stereo not given)
inactive: outcome [1] | outcome [2] | max response [3] 9.23% | outcome [4] | outcome [5] | Potency [6]

CC(NC(=O)CC(=O)O)c1nc2ccccc2c(=O)[nH]1 (stereo not given)
inactive: outcome [1] | outcome [2] | outcome [3] | outcome [4] | outcome [5] | Potency [6]

CC(=O)OC(CSC1CCC(=O)OC(C)CCC(=O)C1)C(=O)O (stereo not given)
inactive: outcome [1] | outcome [2] | outcome [3] | outcome [4] | outcome [5] | Potency [6]

COc1cc(NC(=O)c2ccccn2)ccc1Cl
inactive: outcome [1] | outcome [2] | max response [3] -6.58% | outcome [4] | outcome [5] | Potency [6]

CC(C)C1(O[C@@H]2O[C@H](CO)[C@@H](O)[C@H](O)[C@H]2O)CC=C(CO)CC1 (stereo not given in full)
inactive: outcome [1] | outcome [2] | max response [3] -0.585% | max response [4] 0.631% | outcome [5] | Potency [6]
